Assay outcomes from PubChem BioAssay.
Compounds with a hit are over-represented: about 21% of the library has one in this group of screens.
Pf growth 96h: P. falciparum growth inhibition at 96 hours. P. falciparum luciferase reporter growth, 96 h. 320,000 tested, 6.9% active. AID 504834. Potency, µM (highest dose often 28.7 µM), usual class: inhibitors
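Infected RBCs, 2% Hct / 0.05% parasitemia final; luciferase-reporter P. falciparum; cpd 96 h, 37 C, 5% CO2; luciferase detection reagent; luminescence.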
Pf growth 48h: P. falciparum growth inhibition at 48 hours (one generation) | AID 504832 | 310,000 tested, 5.9% active | Potency, µM (top dose mostly 28.7 µM), usual class: inhibitors | P. falciparum luciferase growth in erythrocytes, 48 h
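Firefly luciferase activity from engineered P. falciparum reports growth; inhibitors lower the luminescent signal. Cultures contained 2% hematocrit erythrocytes at 0.1% final parasitemia.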
Cycloheximide cs: counter-screen hit for Shiga toxin inhibitors, cycloheximide. cell reporter, cycloheximide protein synthesis inhibition counterscreen. max response, %. 300,000 tested, 12% active; in the data active means max response mostly above about 13%, no sharp cut-off; inactive means mostly below about 14%; further: read at 38.3 µM for the half of the compounds with a filed dose
Shiga toxin inh: Shiga toxin inhibition; AID 2315; 290,000 tested, 9.2% active; inhibition, % at 38.7 µM; Vero cells, Shiga toxin protein synthesis inhibition reporter; in the data active means inhibition mostly above about 28%, no sharp cut-off; inactive means mostly below about 43%
NS1 function inh: blocks influenza NS1 protein function; Potency, µM (top dose mostly 46.1 µM); 270,000 tested, 0.4% active; AID 2326; calls by dose curve; further: actives are rising curves; nearly all actives have a fitted effect of over 50% in size
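Read-out: OD600 growth recovery of NS1-expressing budding yeast. Cells grown overnight at 30C in -URA glucose medium, washed, resuspended and diluted 1:100 in 2% galactose assay medium, pH 6.0. Same strain lacking NS1 served as positive control.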
Sm TGR block: S. mansoni TGR enzyme inhibition; 360,000 tested, 3% active; purified TGR, DTNB reduction, TNB absorbance 405 nm; Potency, µM (top dose mostly 114 µM), usual class: inhibitors; AID 485364; further: nearly all actives have a fitted effect of over 60% in size
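TGR 20 nM + NADPH 100 uM (dispensed conc.), cpd preinc 15 min RT; start with NADPH (500 uM addition) then DTNB (15 mM addition). Kinetic TNB absorbance, 405 nm filter. Four-parameter Hill fit across titration.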
Each line names hits and unclear results; the compound was inactive in the other large screens; ! = a repeat was not active. Unless noted, the call rests on the fitted dose curve; in most records, active means well fitted curve in the direction sought with a large enough effect; inconclusive means small, poorly fitted or top-dose-only effect, or another doubt; inactive means no such curve, though single readings can be large; an effect the other way counts as inactive or inconclusive.

CCc1cc2ccccc2nc1Cl	none (no result: Sm TGR block)
C/C(=N\NC(=O)c1ccc(Cl)cc1)c1ccc(Br)s1	Pf growth 96h 2.62µM, Pf growth 48h 7.38µM, Cycloheximide cs 29.0, Shiga toxin inh 89.6
COCC(C)NCc1cccc(OC)c1OC (centres undefined)	none
COc1ccc(-n2c(Cc3cccn3C)nnc2SCC(=O)NCc2ccccc2Cl)cc1	Pf growth 96h 11.7µM, Pf growth 48h 9.28µM
COC(=O)c1c(N2C(=O)CC(Sc3ccccc3C(=O)O)C2=O)sc2c1CCCC2 (centres undefined)	Pf growth 96h inconclusive, Sm TGR block 2.51µM (no result: NS1 function inh)
CNC(=S)Nc1ccc(C(N)=O)cc1	Pf growth 96h inconclusive, Pf growth 48h inconclusive, Sm TGR block 40µM
O=C(NCCc1ccccc1)C(=O)NCC1OCCN1S(=O)(=O)c1ccc2c(c1)OCCO2 (centres undefined)	Pf growth 96h inconclusive
CC(=O)N1CCCc2cc(S(=O)(=O)N3CCC(C(=O)NCc4ccccc4Cl)CC3)ccc21	none (no result: Pf growth 96h, Pf growth 48h, Cycloheximide cs, Shiga toxin inh, NS1 function inh)
Cc1cccc(CS(=O)(=O)Cc2ccc(C(=O)NCc3cccnc3)o2)c1	Pf growth 96h 1.85µM, Sm TGR block inconclusive
CCCN(CCC)Cc1c(C(=O)N/N=C/C(C)=C\c2ccco2)nnn1-c1nonc1N	Pf growth 96h inconclusive, Pf growth 48h inconclusive, Sm TGR block inconclusive
COc1cc2c(cc1OC)-c1cc(=Nc3c(C)cc(C)cc3C)n(C)c(=O)n1CC2	Pf growth 96h 0.76µM, Pf growth 48h 0.67µM (no result: Cycloheximide cs, Shiga toxin inh, Sm TGR block)
CCC(C)N1CCN(C(=O)C2CCN(S(=O)(=O)c3c(C)noc3/C=C/c3ccco3)CC2)CC1 (centres undefined)	Pf growth 48h inconclusive, Sm TGR block 44.7µM
CC(NC(=O)CSc1nc2sc3c(c2c(=O)n1-c1ccccc1)CCCC3)c1ccccc1 (centres undefined)	Pf growth 48h 11.7µM
COc1ccc(-c2nn(-c3ccccc3)cc2C(=O)NC(=S)N2CCOCC2)cc1OC	none (no result: Cycloheximide cs, Shiga toxin inh, NS1 function inh)
CCOc1cccc(NC(=O)C2CC(=O)N(C)C(=Nc3cccc(OC)c3)S2)c1 (centres undefined)	none (no result: Pf growth 96h, Pf growth 48h, Cycloheximide cs, Shiga toxin inh, NS1 function inh)
O=C(NCC1CCCO1)c1cc(-c2ccco2)nc2ccccc12 (centres undefined)	Sm TGR block 35µM
O=C(NNC(=O)c1ccc(-c2ccccc2)cc1)c1ccccc1	Pf growth 96h inconclusive, Cycloheximide cs 20.4, Shiga toxin inh 67.0
O=C(Cn1c(=O)c2cccn2c2cccnc21)NCc1ccccc1F	none (no result: Pf growth 96h, Pf growth 48h, Cycloheximide cs, Shiga toxin inh, NS1 function inh)
O=C(C1=C[C@H](c2coc3ccccc3c2=O)C[C@H](OCCCCO)O1)N1CCN(Cc2ccc3c(c2)OCO3)CC1	Pf growth 96h inconclusive
Cc1cccc(NC(=O)CSCC(=O)Nc2cccc(S(=O)(=O)N3CCCCCC3)c2)c1	Pf growth 48h inconclusive (no result: Cycloheximide cs, Shiga toxin inh, NS1 function inh)
O=C(N/N=C/c1ccc(O)cc1)c1cc(-c2ccccc2)nc2ccccc12	Cycloheximide cs 34, Shiga toxin inh 65
CCC(C)c1ccccc1N1CC(C(=O)N2CCN(C(=O)c3ccco3)CC2)CC1=O (centres undefined)	Pf growth 96h inconclusive, Pf growth 48h inconclusive (no result: Cycloheximide cs, Shiga toxin inh, NS1 function inh)
COc1cccc(OC)c1C1=Nn2c(nnc2-c2ccccc2C)SC1	none (no result: Pf growth 96h, Pf growth 48h, NS1 function inh, Sm TGR block)
COc1ccc(-n2c(Cc3cccn3C)nnc2SCC(N)=O)cc1	Sm TGR block inconclusive
CSc1ncc2c(n1)-c1ccccc1N(Cc1ccccc1)S2(=O)=O	none (no result: Pf growth 96h, Pf growth 48h, Cycloheximide cs, Shiga toxin inh, NS1 function inh)
CCc1ccccc1NC(=O)COC(=O)C1C2CC3OC(=O)C1C3C2 (centres undefined)	none
CCc1cccc(C)c1NC(=O)c1cn2c3c(ccc(Cl)c3c1=O)OC(C)C2 (centres undefined)	none (no result: Pf growth 96h, Pf growth 48h, Cycloheximide cs, Shiga toxin inh, NS1 function inh)
C[n+]1ccc(-c2ccccc2)c2ccccc21	Pf growth 96h inconclusive, Pf growth 48h 1µM (no result: Cycloheximide cs, Shiga toxin inh, NS1 function inh)
O=C(Oc1cc(=O)oc2c1c(=O)n1c3c(cccc23)CC1)c1ccc(F)cc1	Sm TGR block 25.1µM
O=C(NNC(=O)c1ccccc1C(=O)O)c1ccc(O)cc1	Cycloheximide cs 23.5 (no result: Sm TGR block)
CCOC(=O)c1sc(S(C)=O)c2c1CCc1conc1-2 (centres undefined)	Pf growth 96h inconclusive, Pf growth 48h inconclusive, Sm TGR block 1µM
CC(/C=C/c1cccs1)=C\C(=O)O	Pf growth 48h inconclusive (no result: Pf growth 96h)
O=C(OCCN1CCCCC1)c1ccc(O)cc1	Cycloheximide cs 23 (no result: Pf growth 96h)
CCOc1ccc(NC(=O)C2CCN(S(=O)(=O)c3c(C)noc3/C=C/c3ccco3)CC2)cc1	none (no result: Pf growth 96h, Pf growth 48h, Cycloheximide cs, Shiga toxin inh, NS1 function inh)
CC(c1nnc(SCC(=O)Nc2cc([N+](=O)[O-])ccc2F)n1Cc1ccccc1)N(C)C (centres undefined)	Pf growth 96h 5.22µM, Pf growth 48h 8.28µM, NS1 function inh inconclusive
Cc1ccccc1N(C)S(=O)(=O)c1nnc(NC(=O)c2ccco2)s1	Pf growth 96h inconclusive, Sm TGR block 25µM!
CNC(=S)Nc1ccc(Nc2ccccc2)cc1	Cycloheximide cs 20
COC(=O)c1ccc(C2Nc3c(C)cc(C)cc3C3C=CCC32)cc1 (centres undefined)	Sm TGR block 1.1µM (no result: Pf growth 96h, Pf growth 48h, Cycloheximide cs, Shiga toxin inh, NS1 function inh)
COc1ccc(/C=N/NC(=O)c2cc(-c3ccccc3)nc3ccccc23)cc1O	Pf growth 96h inconclusive
Cc1cc(Oc2ccc(=O)n(C)n2)nc(Oc2ccc(=O)n(C)n2)n1	Pf growth 96h 10.4µM
O=C(/C=C/c1cccs1)c1ccc(NC(=O)c2cccc(Br)c2)cc1	Pf growth 48h inconclusive, Cycloheximide cs 62, Shiga toxin inh 131
Brc1ccccc1-c1nc(-c2ccccc2)no1	Cycloheximide cs 54.6, Shiga toxin inh 79.3
Cc1ccc(NC(=O)CN(C)Cc2cccs2)cc1Cl	Cycloheximide cs 16
CCCC(=O)NC(Oc1ccc(Cl)cc1Cl)C(Cl)(Cl)Cl (centres undefined)	Sm TGR block 31.6µM
CC(=O)N1c2ccc(S(=O)(=O)N3CCC(C(=O)NC4CCCCC4)CC3)cc2CC1C (centres undefined)	Pf growth 96h inconclusive, Pf growth 48h inconclusive
Cc1cccc(C)c1NC(=O)C1CCCN1S(=O)(=O)c1cccc2nsnc12 (centres undefined)	none (no result: Pf growth 96h, Pf growth 48h, Cycloheximide cs, Shiga toxin inh, NS1 function inh)
CC(Sc1nc2cc(Cl)ccc2s1)C(=O)Nc1cccc(S(=O)(=O)N2CCOCC2)c1 (centres undefined)	Pf growth 96h 13µM, NS1 function inh inconclusive
Cc1cc(C(=O)N/N=C/c2cccnc2)c2ccccc2n1	none
CCOC(=O)NC(=O)/C(C#N)=N\Nc1cccc(Cl)c1	Pf growth 96h inconclusive
Cc1ccc(-n2nc3c(c2NC(=O)c2ccco2)CS(=O)C3)c(C)c1 (centres undefined)	Sm TGR block 40µM (no result: Cycloheximide cs, Shiga toxin inh, NS1 function inh)
O=C(N/N=C/c1ccc[nH]1)c1ccccc1O	Pf growth 96h inconclusive, Cycloheximide cs 36.9, Shiga toxin inh 39.9
CCn1ccc2cc(S(=O)(=O)N3CCCN(C(=O)Nc4cc(Cl)ccc4C)CC3)ccc21	none (no result: Pf growth 96h, Pf growth 48h, Cycloheximide cs, Shiga toxin inh, NS1 function inh)
COc1ccc(OC)c(NS(=O)(=O)c2ccc3[nH]c4c(c3c2)CCCCC4)c1	none (no result: Pf growth 96h, Pf growth 48h, Cycloheximide cs, Shiga toxin inh, NS1 function inh)
COc1ccc(NC(=O)C(=O)NCC2CCCN2S(=O)(=O)c2cccs2)cc1 (centres undefined)	none (no result: Cycloheximide cs, Shiga toxin inh, NS1 function inh)
C#CCOCCOCCOCCNc1nc(N2CCN(C(=O)[C@H]([C@@H](C)CC)n3cc(CCCCN)nn3)CC2)nc(N2CCN(C(=O)[C@H](CCCCN)n3cc(CC(C)O)nn3)CC2)n1 (some centres undefined)	none (no result: Cycloheximide cs, Shiga toxin inh, NS1 function inh)
